Where a name gives a salt, the structure may show the parent alone.
Key:
Conditions in all cases: incubation time: 27 h, anaerobic, 37 °C;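 for the amine columns active = adjusted P below 0.05 in both replicates with a change the same way and a mean fold change under 0.8 or over 1.25; inactive = the rest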
[1] = test system: Clostridium sporogenes DSM 1664; assay: growth (OD595) fold change vs plate DMSO controls (fold change (ratio)); higher = more growth
Outline: (§1)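 The reported measure is growth: the fold change against the median of DMSO controls on the plate. Absorbance at 595 nm from anaerobic 96-well mGAM cultures grown for 27 h at 37 °C was blank-subtracted, corrected for background with 20 µM compound solutions in water, and converted to OD with a calibration factor of 5. Fold changes above 1.5 appear as NA, and values are the mean of 2 biological replicates.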

[2] = test system: Escherichia coli IAI1; assay: as above
Outline: as §1

[3] = test system: Klebsiella aerogenes DSM 30053; assay: as above
Outline: as §1

[4] = test system: Ruminococcus gnavus DSM 108212; assay: as above
Outline: as §1

[5] = test system: Klebsiella aerogenes DSM 30053; assay: fold change of Histamine concentration vs plate DMSO controls (fold change (ratio)); higher = more amine produced, active = hit call of the paper (significant change in both replicates, either direction)
Outline: (§2)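 Amines were quantified by LC–triple-quadrupole MS in dynamic MRM mode against external calibration curves, with drift correction within each batch. The samples were whole anaerobic mGAM cultures of four gut bacterial strains, grown for 27 h at 37 °C in 80 µL wells and extracted with cold acetonitrile/methanol with 0.1% formic acid, then centrifuged. Values are reported as fold change over DMSO controls on the same plate. The mean of 2 biological replicates is given.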

[6] = test system: Clostridium sporogenes DSM 1664; assay: fold change of Tryptamine concentration vs plate DMSO controls (fold change (ratio)); higher = more amine produced, active = hit call of the paper (significant change in both replicates, either direction)
Outline: as §2

[7] = test system: Ruminococcus gnavus DSM 108212; assay: as above
Outline: as §2

[8] = test system: Escherichia coli IAI1; assay: fold change of Putrescine concentration vs plate DMSO controls (fold change (ratio)); higher = more amine produced, active = hit call of the paper (significant change in both replicates, either direction)
Outline: as §2

[9] = test system: Klebsiella aerogenes DSM 30053; assay: as above
Outline: as §2

[10] = test system: Escherichia coli IAI1; assay: fold change of Cadaverine concentration vs plate DMSO controls (fold change (ratio)); higher = more amine produced, active = hit call of the paper (significant change in both replicates, either direction)
Outline: as §2

[11] = test system: Klebsiella aerogenes DSM 30053; assay: as above
Outline: as §2

[12] = test system: Ruminococcus gnavus DSM 108212; assay: fold change of 2-Phenylethylamine concentration vs plate DMSO controls (fold change (ratio)); higher = more amine produced, active = hit call of the paper (significant change in both replicates, either direction)
Outline: as §2

Structure (SMILES) | growth [1] | growth [2] | growth [3] | growth [4] | fold change of Histamine concentration [5] | fold change of Tryptamine concentration [6] | fold change of Tryptamine concentration [7] | fold change of Putrescine concentration [8] | fold change of Putrescine concentration [9] | fold change of Cadaverine concentration [10] | fold change of Cadaverine concentration [11] | fold change of 2-Phenylethylamine concentration [12]
Cc1onc(-c2c(Cl)cccc2Cl)c1C(=O)N[C@@H]1C(=O)N2[C@@H]1SC(C)(C)[C@@H]2C(=O)O [Dicloxacillin sodium salt hydrate] (20 µM) | 0.000771 | 0.996 | 0.975 | 0.165 | 1.01 (inactive) | 0.0119 (active) | 0.05 (active) | 0.979 (inactive) | 1.01 (inactive) | 1.03 (inactive) | 0.994 (inactive) | 0.0548 (active)
CCC(C)(C)c1ccc(CC(C)CN2C[C@@H](C)O[C@@H](C)C2)cc1 (some centres undefined) [Amorolfine hydrochloride] (20 µM) | 1.07 | 0.995 | 1.01 | 0.849 | 1.01 (inactive) | 0.989 (inactive) | 0.868 (inactive) | 1.03 (inactive) | 1 (inactive) | 1.02 (inactive) | 0.997 (inactive) | 0.88 (inactive)
CCOC(=O)Nc1ccc(NCc2ccc(F)cc2)nc1N [Flupirtine] (20 µM) | 1.18 | 0.973 | 1.04 | 0.999 | 0.95 (inactive) | 0.95 (inactive) | 1.01 (inactive) | 1.03 (inactive) | 0.993 (inactive) | 1.01 (inactive) | 0.999 (inactive) | 1.03 (inactive)
CCCCCCCCCCCCCCCCCCCCCC(=O)Nc1ccn([C@@H]2O[C@H](CO)[C@@H](O)[C@@H]2O)c(=O)n1 [Enocitabine] (20 µM) | 0.978 | 0.973 | 0.98 | 0.975 | 1.03 (inactive) | 0.984 (inactive) | 0.913 (inactive) | 1.01 (inactive) | 1.01 (inactive) | 1.01 (inactive) | 1.02 (inactive) | 0.866 (inactive)
O=C(O)COCCN1CCN(C(c2ccccc2)c2ccc(Cl)cc2)CC1 (centres undefined) [Cetirizine dihydrochloride] (20 µM) | 1.02 | 1.07 | 1.04 | 0.959 | 0.94 (inactive) | 1.03 (inactive) | 1.01 (inactive) | 1.06 (inactive) | 0.997 (inactive) | 0.957 (inactive) | 1 (inactive) | 1.03 (inactive)
C[C@@H]1CCO[C@H]2Cn3cc(C(=O)NCc4ccc(F)cc4F)c(=O)c(O)c3C(=O)N12 [Dolutegravir] (20 µM) | 1.06 | 1.02 | 0.992 | 0.891 | 1.08 (inactive) | 1.02 (inactive) | 0.954 (inactive) | 1.07 (inactive) | 0.999 (inactive) | 0.984 (inactive) | 0.987 (inactive) | 0.941 (inactive)
O=C(CCCCC(=O)Nc1c(I)cc(I)c(C(=O)O)c1I)Nc1c(I)cc(I)c(C(=O)O)c1I [Iodipamide] (20 µM) | 0.854 | 1.01 | 0.982 | 0.98 | 1.04 (inactive) | 1.02 (inactive) | 0.925 (inactive) | 1.13 (inactive) | 1.02 (inactive) | 1.01 (inactive) | 0.989 (inactive) | 0.892 (inactive)
O=C1c2c(O)cccc2Cc2cccc(O)c21 [Anthralin] (20 µM) | 1.07 | 0.981 | 1.03 | 0.95 | 1.05 (inactive) | 1.1 (inactive) | 0.996 (inactive) | 1.02 (inactive) | 1.01 (inactive) | 0.992 (inactive) | 0.999 (inactive) | 0.91 (inactive)
CCN(CC)CCCC(C)Nc1ccnc2cc(Cl)ccc12 (centres undefined) [Chloroquine diphosphate] (20 µM) | 1.07 | 0.965 | 0.996 | 0.941 | 1.04 (inactive) | 1.1 (inactive) | 1.03 (inactive) | 0.939 (inactive) | 1.02 (inactive) | 0.962 (inactive) | 0.985 (inactive) | 1.02 (inactive)
CC(C)Nc1cccnc1N1CCN(C(=O)c2cc3cc(NS(C)(=O)=O)ccc3[nH]2)CC1 [Delavirdine] (20 µM) | 1.03 | 1.01 | 0.995 | 0.754 | 1.04 (inactive) | 0.965 (inactive) | 1.05 (inactive) | 0.984 (inactive) | 0.906 (inactive) | 1.04 (inactive) | 1.05 (inactive) | 1.04 (inactive)
CNNCc1ccc(C(=O)NC(C)C)cc1 [Procarbazine hydrochloride] (20 µM) | 1.03 | 1.07 | 1.02 | 1.27 | 1.05 (inactive) | 1.02 (inactive) | 1.03 (inactive) | 1.02 (inactive) | 0.983 (inactive) | 0.984 (inactive) | 1 (inactive) | 1.06 (inactive)
C[C@H](Cc1cc2c(c(C(N)=O)c1)N(CCCO)CC2)NCCOc1ccccc1OCC(F)(F)F [Silodosin] (20 µM) | 1 | 1 | 1.02 | 1.11 | 0.918 (inactive) | 1.08 (inactive) | 1.01 (inactive) | 0.941 (inactive) | 0.992 (inactive) | 1.02 (inactive) | 1.02 (inactive) | 0.999 (inactive)

Reference: the supplement of paper PMC12494721
